# In all, about 340,000 compounds went through this assay and about 1,800 (0.53%) were called active. This is one part of a sample in which actives are shown more often than they occur. A number with no mark means an inactive call.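 The calls were made as follows: active = activation over 3 SD above normal in the single-dose calcium agonist read (cut at about 30% in these data); inactive = the rest.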
# Molecular target: D(2) dopamine receptor (Homo sapiens) (UniProt P14416)
# Test: HTS Assay for Allosteric Agonists of the Human D2 Dopamine Receptor: Primary Screen for Agonists; also: 0% is about no effect
# Conditions: HEK293 T-REx D2 cells, calcium flux agonist mode; at 2 µM; hits give high values
# Description: NIH Chemical Genomics Center [NCGC] NIH Molecular Libraries Probe Centers Network [MLPCN] MLPCN Grant: NS064831-01 Assay Submitter (PI): David Sibley Dopamine receptors (DARs) are involved in the etiology and/or therapy of a number of neuropsychiatric and endocrine disorders. For instance, all receptor-based antiparkinsonian drugs work via stimulating the D2 DAR subtype whereas all FDA-approved antipsychotic agents are antagonists of this receptor. […] There are three different types of allosteric modulators that we are seeking, two of which will stimulate or augment receptor signaling, allosteric agonists and potentiators, while the third, allosteric antagonists, will attenuate receptor signaling. The present primary screening assay measures compound agonism by tracking calcium flux in a […], inducible Hek293 Trex D2 cell line.
# Freshly passaged cells are plated in 1536 well black, clear bottom plates at a density of 4000 cells/well in 3 ul of complete media containing 1x tetracycline inducer. After an overnight incubation at […] in 5% CO2, cells are loaded with 2 ul of the no wash Calcium Assay Kit (ABD Bioquest) and incubated at room temperature for 30 to 90 minutes. Agonist read: A 10 cycle (1 second/cycle) baseline measurement is taken and then the FDSS online 1536 pintool delivers 23 nl of compound library (as well as dopamine controls) to the plate. The plate is measured for kinetically at 1 cycle/sec for 180 seconds and is considered to be the agonist portion of the assay (eg, compounds which activate a positive calcium response during this portion are flagged as potential agonists). Following the 180 second read, 1 ul of either an EC20 (positive modulation assay) or EC80 (negative modulation assay) is delivered by an onboard pipette head. Measurements are taken kinetically for an additional 180 seconds.
# Chain of D(2) dopamine receptor (Homo sapiens) (P14416 whole entry, looked up): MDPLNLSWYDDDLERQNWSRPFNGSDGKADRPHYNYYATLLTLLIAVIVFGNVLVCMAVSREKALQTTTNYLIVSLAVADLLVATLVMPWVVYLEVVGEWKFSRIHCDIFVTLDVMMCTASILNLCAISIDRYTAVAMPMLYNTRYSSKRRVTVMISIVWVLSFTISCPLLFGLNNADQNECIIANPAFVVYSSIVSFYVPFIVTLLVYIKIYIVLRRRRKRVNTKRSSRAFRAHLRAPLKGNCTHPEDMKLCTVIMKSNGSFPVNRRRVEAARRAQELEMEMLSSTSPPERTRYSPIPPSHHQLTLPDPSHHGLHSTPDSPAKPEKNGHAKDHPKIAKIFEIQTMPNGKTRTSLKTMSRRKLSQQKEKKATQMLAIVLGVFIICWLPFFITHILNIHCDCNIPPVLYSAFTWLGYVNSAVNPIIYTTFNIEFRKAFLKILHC
row,Structure (SMILES),activation
1,CN(C)C(=O)c1nc2ccc(Cl)cn2c1CN1CCN(c2ncccn2)CC1,5.69%
2,O=C(c1c(F)cccc1Cl)N1CCN(c2ccccn2)CC1,-0.0487%
3,Cc1c(CCNC(=O)c2ccc(C(F)(F)F)cc2)sc2nc(-c3ccc(F)cc3)nn12,-2.35%
4,O=C(c1ccc(Cl)cc1)c1ccc(OCC(O)CN2CCCCC2)cc1 (stereo unspecified),0.406%
5,O=[N+]([O-])c1ccc(C=Nc2ccc(Cl)cc2Cl)s1,33.6% (active)
6,COc1cc(NC(=O)c2nn(-c3ccc(C)cc3)c(=O)c3c2c2ccccc2n3C)cc(OC)c1OC,-0.5%
7,COc1ccccc1NC(=O)CCN1CCN(c2ccc(Cl)cc2)CC1,-0.695%
8,CC(NC(=O)c1cc2c(=O)n3ccccc3nc2n(C(C)C)c1=N)c1ccccc1 (stereo unspecified),0.527%
9,Cn1c(=O)cc(OCC(=O)N2CCN(c3ccccc3)CC2)c2ccccc21,0.681%
10,Cc1ccccc1OCC(=O)Nc1c(C(=O)Nc2ccccc2F)oc2ccccc12,-0.888%
11,CCn1c2ccccc2c2nnc(SCC(=O)O)nc21,-0.808%
12,O=c1cc(CN2CCN(c3cccc(Cl)c3)CC2)c2cc3c(cc2o1)CCCC3,-0.276%
13,O=C(NCCCN1CCN(c2ccccc2F)CC1)C1CCC(=O)N1C1CCCCC1 (stereo unspecified),68.8% (active)
14,O=C(c1ccco1)N1CCN(C(=O)c2ccc(COc3ccc(F)cc3)o2)CC1,-1.15%
15,Cc1cccc(CC(=O)N2CC(=O)Nc3ccc(F)cc3C2c2ccccc2)c1 (stereo unspecified),-0.521%
16,Cc1c(NC(=O)c2cc(=O)c3ccccc3o2)c(=O)n(-c2ccccc2)n1C,0.0233%
17,O=C(COC(=O)CCc1ccc(S(=O)(=O)N2CCOCC2)cc1)Nc1cccc(Cl)c1,1.09%
18,Cc1cc(=O)c2cc(C(=O)Nc3cccc(C)c3C)ccc2[nH]1,1.06%
19,COc1ccc(-c2cc(C(=O)N3CCN(Cc4ccc5c(c4)OCO5)CC3)on2)cc1OC,-0.524%

row,Structure (SMILES),activation
1,COc1ccc(NC(=O)C2CCN(c3ccc(Sc4ccc(C)cc4)nn3)CC2)c(OC)c1,-0.0405%
2,Cc1cccc(S(=O)(=O)c2cn(Cc3ccccc3)c3cc(N4CCOCC4)c(F)cc3c2=O)c1,-0.108%
3,CC(C)OP(=O)(OC(C)C)C(Nc1ccccc1)c1cccc([N+](=O)[O-])c1 (stereo unspecified),-2.16%
4,Cc1ccc(CN2CCN(c3ncccn3)CC2)c(C)c1,71.3% (active)
5,C=CCNC(=O)/C=C/c1ccc(C(C)C)cc1,0.0403%
6,CCC(C)NC(=O)CCCc1ccccc1 (stereo unspecified),1.02%
7,O=C(O)/C=C/c1ccc(S(=O)(=O)N2CCCCCC2)cc1,19.8%
8,CCCCCc1c(C)nc(N2CCN(Cc3ccc4c(c3)OCO4)CC2)[nH]c1=O,0.0879%
9,COc1cccc(NC(=O)C2CCCN(c3ncnc4c3nc3n4CCCCC3)C2)c1 (stereo unspecified),60.2% (active)
10,CNCC(O)CN1CCN(c2ccccc2OC)CC1 (stereo unspecified),0.328%
11,CCOC(=O)C1CCCN(C(=O)c2ccc3c(c2)sc2nc(-c4ccc(CC)cc4)cn23)C1 (stereo unspecified),4.91%
12,Cc1ccc(CN2CCN(/N=C/c3cccnc3)CC2)c(C)c1,-0.239%
13,O=C(CC1NCCc2ccccc21)Nc1cccc(Cl)c1 (stereo unspecified),35.2% (active)
14,O=C(c1cc2ccccc2o1)N1CCN(Cc2ccccc2)CC1,0.213%
15,O=C1N(Cc2ccccc2)c2ccc(Cl)cc2C1(O)c1c[nH]c2ccccc12 (stereo unspecified),0.529%
16,O=S(=O)(NCCc1nnc2ccc(SCc3ccc(Cl)cc3Cl)nn12)c1ccccc1,0.55%
17,CC1=Nc2cc(C(=O)NCc3ccc(C)cc3)ccc2Sc2ccc(Cl)cc21,0.834%
18,CCS(=O)(=O)N1CCC(C(=O)N2CCN(c3ccccc3)CC2)CC1,4.45%
19,O=C(CN1CCN(c2ccccc2F)CC1)c1ccc2c(c1)OCO2,34.1% (active)

row,Structure (SMILES),activation
1,COc1ccc(-n2c(=O)c3sc4ccccc4c3n(CC(=O)Nc3cccc(C)c3)c2=O)cc1,1.94%
2,Cc1ccc(CN2C(=O)N/C(=C/c3cc(C)n(-c4ccccn4)c3C)C2=O)cc1,-1.58%
3,COc1ccc(CNC(=O)CS(=O)Cc2nc(-c3cccc(C)c3)oc2C)cc1 (stereo unspecified),-0.737%
4,COc1ccc(CCC(=O)NCc2ccc3c(c2)CCN3C(=O)c2ccc(F)cc2)cc1,1.61%
5,CCn1c(=O)n(CC)c2cc(N3CCCC3)c(NC(=O)c3ccccc3Br)cc21,36.9% (active)
6,Cn1ccc2cc(S(=O)(=O)N3CCCC(C(=O)NCc4ccccc4F)C3)ccc21 (stereo unspecified),-0.715%
7,Cc1nc(CN2CCN(C(=O)CCc3nnc(Cc4c[nH]c5ccccc45)o3)CC2)cs1,0.942%
8,CS/C(=C\C(=O)c1ccco1)Nc1ccccc1Cl,34.5% (active)
9,CCC1(c2ccccc2)NC(=O)N(CC(=O)c2ccc3c(c2)OCO3)C1=O (stereo unspecified),0.171%
10,c1ccc(-c2cnc(CN3CCN(c4ccccc4)CC3)o2)cc1,40% (active)
11,CCCCCC(=O)NC(=S)NNC(=O)c1ccc([N+](=O)[O-])cc1,2.53%
12,Cc1ccc(CNC(=O)c2cccc3c2C(=O)c2ccc(N4CCC(C)CC4)cc2S3(=O)=O)cc1,32% (active)
13,O=C(c1ccco1)N1CCN(Cc2cccc(C(F)(F)F)c2)CC1,59.9% (active)
14,Cc1ccccc1C(=O)N(Cc1ccc(N(C)C)cc1)CC1CCCO1 (stereo unspecified),-0.0491%
15,COc1cc(OC)c(OC)cc1/C=C/c1nc2ccccc2c(=O)n1-c1ccc(Br)c(C)c1,1.46%
16,COc1ccc(C2=NC3(CCCCC3)N(CC(=O)Nc3ccc(C(C)C)cc3)C2=O)cc1,-0.0796%
17,COc1cc(Cl)c(NC(=O)C(NS(=O)(=O)c2cccs2)C(C)C)c(OC)c1 (stereo unspecified),0.0329%
18,Cc1ccc(NC(=O)C2CCCN(S(=O)(=O)c3c(C)noc3C)C2)c(C)c1 (stereo unspecified),-0.264%
